Inconclusive results are not listed. Where a call stands in place of a potency, no number is given. Activity calls are given as the source filed them. Calls follow the shape of the dose curve; as a rule, active = well fitted curve in the direction sought with a large enough effect; inconclusive = small, poorly fitted or top-dose-only effect, or another doubt; inactive = no such curve, though single readings can be large; an effect the other way counts as inactive or inconclusive.
Tests used:
[1] = qHTS assay to identify small molecule inhibitors of chordoma cells - UCH-2 (AID 1259356); also: potency is read from the fitted curve at half-maximal effect
[2] = P-glycoprotein substrates identified in KB-8-5-11 adenocarcinoma cell line, qHTS therapeutic library screen (AID 1346987); also: nearly all actives have a fitted effect of over 65% in size; also: potency is read from the fitted curve at half-maximal effect
In short: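 Compounds are pinned in dose-response onto KB-8-5-11 cells (500 cells/well, colchicine-free medium) and left 72 h at 37 degree C. CellTiter-Glo luminescence then yields AC50 values.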

[3] = qHTS assay for cell viability of the p53RE-bla HCT-116 cell line (AID 743292); also: nearly all actives have a fitted effect of over 55% in size
In short: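 Readout: CellTiter-Glo luminescence after 30 min RT. Treatment: compounds in DMSO, 16 h, 37 C. Cells: CellSensor p53RE-bla HCT-116, 4,000/well, preincubated 5 h.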

[4] = qHTS assay to identify small molecule inhibitors of chordoma cells - UCH-1 (AID 1259355); also: nearly all actives have a fitted effect of over 55% in size
In short: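 A 48hr growth-inhibition format: each drug tested at 15 concentrations together with added auranofin, camptothecin, doxorubicin, rubitecan and topotecan, with cell viability quantified as CellTiter-Glo luminescence.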

In the case of `C[C@H]1CC[C@]2(NC1)O[C@H]1C[C@H]3[C@@H]4CC[C@H]5C[C@@H](O)CC[C@]5(C)[C@H]4CC[C@]3(C)[C@H]1[C@@H]2C`, the Potency [1] is reported as “inactive” and the Potency [2] is reported as “inactive”.
For `CO[C@H]1[C@@H](O)C[C@H](O[C@H]2[C@@H](O)C[C@H](O[C@H]3[C@@H](O)C[C@H](O[C@H]4CC[C@@]5(C)[C@H](CC[C@@H]6[C@@H]5C[C@@H](O)[C@]5(C)[C@@H](C7=CC(=O)OC7)CC[C@]65O)C4)O[C@@H]3C)O[C@@H]2C)O[C@@H]1C`, the Potency [1] was 58 nM (active) and the Potency [2] was 259 nM (active).
In the case of `OC[C@@H](O)[C@H]1O[C@@H]2O[C@@H](C(Cl)(Cl)Cl)O[C@@H]2[C@H]1O`, the Potency [1] is reported as “inactive” and the Potency [2] is reported as “inactive”.
For `O=C1CN(O)C(c2ccccc2)=c2cc(Cl)ccc2=N1`, the Potency [1] was “inactive”.
For `[Cl-].[Cl-].[Hg+2]`, the Potency [3] was “inactive”, the Potency [1] was “inactive” and the Potency [2] was 3660 nM (active).
In the case of `CC(C)(O)[C@@H]1[C@H]2OC(=O)[C@@H]1[C@]1(O)C[C@H]3O[C@]34C(=O)O[C@H]2[C@]14C`, the Potency [1] is reported as “inactive” and the Potency [2] is reported as “inactive”.
In the case of `CCCCCl`, the Potency [3] is reported as “inactive”, the Potency [4] is reported as “inactive” and the Potency [2] is reported as “inactive”.
With `COC(=O)[C@@H]1[C@H]2CC[C@@H](C[C@H]1OC(=O)c1ccccc1)N2C` the Potency [1] was “inactive”.
With `C=C[C@H]1CN2CC[C@H]1C[C@@H]2[C@@H](O)c1ccnc2ccccc12` the Potency [1] was “inactive”.
With `CCNC1(c2cccs2)CCCCC1=O` (stereo not drawn) the Potency [1] was “inactive”.
With `CCCC(C)(COC(N)=O)COC(=O)NC1CC1` (stereo not drawn) the Potency [1] was “inactive” and the Potency [2] was “inactive”.
In the case of `CC1CCC(C(C)C)C(OC(=O)c2ccccc2N)C1` (stereo not drawn), the Potency [1] is reported as “inactive” and the Potency [2] is reported as “inactive”.
With `C[C@]12CC[C@H]3[C@@H](CC[C@@]45O[C@@H]4C(O)=C(C#N)C[C@]35C)[C@@H]1CC[C@@H]2O` the Potency [1] was “inactive”.

Source: PubChem BioAssay (NCATS)
